# According to the supplement of paper PMC6763611:
# Tested on: Plasmodium falciparum NF54
# Test: growth inhibition relative to untreated control; higher = more inhibition
# Details: 1 µM; MM + chorismate end-products (CM screening medium); 72 h
# Summary of the method: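 In dark 96-well half-area plates, each well held 100 μL of P. falciparum NF54 ring-stage culture at 1% parasitemia and 1% hematocrit. The cultures received a single test-compound dose of 5 μM or 1 μM and were kept at 37 °C for 72 h, in minimal RPMI either plain or enriched with folate (2.2 μM), pABA (7.3 μM), pHBA (7.3 μM), tyrosine (111 μM), phenylalanine (90 μM) and tryptophan. SYBR Green staining gave growth inhibition, expressed against untreated wells, with uninfected erythrocytes serving as the background.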
row,SMILES,growth inhibition [%]
1,OCCc1ccc(Nc2nccc(-c3nnc4ccccn34)n2)cc1,82.3
2,Cc1nc(-c2cccc(NCc3ccccc3)c2)[nH]c1C,63.5
3,COc1cccc(NC(=O)c2c(NC(=O)c3cccnc3)sc3c2CCC3)c1,47.5
4,NCCCC(N)(C(=O)O)C(F)F (stereo unspecified),14
5,OC[C@H]1O[C@@H](n2c3ccc(Cl)cc3c3c(-c4cc5ccccc5o4)ncnc32)C(O)[C@H]1O (stereo partly specified),1.89
6,COc1ccc(C2=NN(C3CCCCCC3)C(=O)[C@@H]3CC=CC[C@H]23)cc1OCCCCOc1ccc(-c2nnn[nH]2)cc1,19
7,CC1=NN(c2nc3ccccc3s2)C(=O)C1Cc1cccc2ccccc12 (stereo unspecified),< 0
8,Cc1nc(-c2ccccn2)nc(N2CCC(Cc3ccccc3)C2)c1Cl (stereo unspecified),52.8
9,c1ccc(-c2cc(N3CCCCC3)c3ccccc3n2)nc1,3.57
10,Cc1cc(Cl)c(S(=O)(=O)N2CCCC2)cc1OCC(=O)NC1CCCCC1,71.3
11,CC1COC2(CCN(c3nc(=O)c4cc(C(F)(F)F)cc([N+](=O)[O-])c4s3)CC2)O1 (stereo unspecified),6.95
12,Cc1cccc(Cn2ccc(NC(=O)c3ccc4c(c3)OCO4)n2)c1,18.2
13,COc1ccc(-c2cnc3cnc(-c4cccc(OC(C)C)c4)cn23)cc1,36.4
14,COc1ccc(-c2onc(C(F)(F)F)c2-c2ccc(Cl)cc2)c(O)c1,94
15,Cc1ccc(Oc2ccc(NC(=O)CNc3ccccc3N3CCCC3=O)cc2)cc1,85.2
16,COc1cc(C2=NCCN2)cc2cc(-c3ccc(C4=NCCN4)cc3)oc12,78
17,C[C@]1(O)C[C@@H](c2nc(-c3ccc4ccc(-c5ccccc5)nc4c3)c3c(N)nccn32)C1,35
18,CC(C)(C)[C@H]1CC[C@H](CC2=C(O)C(=O)c3ccccc3C2=O)CC1,97.5
19,CN(C)CCNC(=O)N1CCCN(c2ncnc3cc(-c4ccccc4)sc23)CC1,72.9

row,SMILES,growth inhibition [%]
1,Cc1cc(C(=O)Nc2ccc(-c3ccccc3)cc2)no1,96.4
2,COc1ccc(Oc2ccc([C@@H](C)N(C)c3ncc4c(N)nc(N)nc4n3)cc2)cc1,13.7
3,N#Cc1nc(-c2ccccc2F)oc1NCCc1ccccc1,< 0
4,COc1ccc2nccc(NC(=O)C3CCN(CCc4ccc(Cl)cc4)CC3)c2n1,33.1
5,Cc1[nH]c2ccccc2c1C(c1cccs1)N1CCN(C)CC1 (stereo unspecified),11.9
6,COc1cc(NC(=O)Cc2nn(C)c(=O)c3ccccc23)ccc1Cl,16.1
7,CCN(CC)CCCCCCNc1cc(OC)cc2c(C)ccnc12,93.3
8,CCOC(=O)NC(=O)c1ccsc1NC(=O)c1nc2ccccc2s1,36.1
9,O=C(C1CCN(c2nnc(-n3cccc3)s2)CC1)N1CCC(Cc2ccccc2)CC1,6.31
10,NC(=O)c1cc(Br)ccc1OCCOc1ccccc1,14.5
11,COc1cc(Br)cc2cc(C(=O)Nc3cccc(C(F)(F)F)c3)c(=O)oc12,11.9
12,CC(C)/N=c1\cc2n(-c3ccc(Cl)cc3)c3ccccc3nc-2cc1Nc1ccc(Cl)cc1,91.5
13,CCCCc1ccc(C(=O)Nc2nccc3ccccc23)nc1,6.6
14,Nc1ccc2ncnc(Nc3ccc(OCc4cccc(F)c4)c(Cl)c3)c2c1,61.9
15,O=C(NC1CC1)c1ccc(CSCc2ccccc2Cl)o1,59.9
16,NS(=O)(=O)c1cncc(-c2ccc3nccc(-c4cn[nH]c4)c3n2)c1,83.8
17,CNC1C(OC2C(OC3C(O)C(O)C(N=C(N)N)C(O)C3N=C(N)N)OC(C)C2(O)C=O)OC(CO)C(O)C1O (stereo unspecified),20.4
18,CC(=O)N(CCN(C(=O)c1ccc(F)cc1)c1ccccc1)c1ccccc1,< 0
19,Cn1ncc2c(N3CCOCC3)nc(NCCc3c[nH]c4ccccc34)nc21,18.9

# Same assay, conditions: 1 µM; minimal medium (MM); 72 h
row,SMILES,growth inhibition [%]
1,OCCc1ccc(Nc2nccc(-c3nnc4ccccn34)n2)cc1,80.1
2,Cc1nc(-c2cccc(NCc3ccccc3)c2)[nH]c1C,35.9
3,COc1cccc(NC(=O)c2c(NC(=O)c3cccnc3)sc3c2CCC3)c1,9.66
4,NCCCC(N)(C(=O)O)C(F)F (stereo unspecified),< 0
5,OC[C@H]1O[C@@H](n2c3ccc(Cl)cc3c3c(-c4cc5ccccc5o4)ncnc32)C(O)[C@H]1O (stereo partly specified),13.6
6,COc1ccc(C2=NN(C3CCCCCC3)C(=O)[C@@H]3CC=CC[C@H]23)cc1OCCCCOc1ccc(-c2nnn[nH]2)cc1,16.4
7,CC1=NN(c2nc3ccccc3s2)C(=O)C1Cc1cccc2ccccc12 (stereo unspecified),0.985
8,Cc1nc(-c2ccccn2)nc(N2CCC(Cc3ccccc3)C2)c1Cl (stereo unspecified),3.18
9,c1ccc(-c2cc(N3CCCCC3)c3ccccc3n2)nc1,< 0
10,Cc1cc(Cl)c(S(=O)(=O)N2CCCC2)cc1OCC(=O)NC1CCCCC1,100
11,CC1COC2(CCN(c3nc(=O)c4cc(C(F)(F)F)cc([N+](=O)[O-])c4s3)CC2)O1 (stereo unspecified),12.6
12,Cc1cccc(Cn2ccc(NC(=O)c3ccc4c(c3)OCO4)n2)c1,6.8
13,COc1ccc(-c2cnc3cnc(-c4cccc(OC(C)C)c4)cn23)cc1,34.1
14,COc1ccc(-c2onc(C(F)(F)F)c2-c2ccc(Cl)cc2)c(O)c1,94.8
15,Cc1ccc(Oc2ccc(NC(=O)CNc3ccccc3N3CCCC3=O)cc2)cc1,87.4
16,COc1cc(C2=NCCN2)cc2cc(-c3ccc(C4=NCCN4)cc3)oc12,> 100
17,C[C@]1(O)C[C@@H](c2nc(-c3ccc4ccc(-c5ccccc5)nc4c3)c3c(N)nccn32)C1,34.1
18,CC(C)(C)[C@H]1CC[C@H](CC2=C(O)C(=O)c3ccccc3C2=O)CC1,95.2
19,CN(C)CCNC(=O)N1CCCN(c2ncnc3cc(-c4ccccc4)sc23)CC1,99.2

row,SMILES,growth inhibition [%]
1,Cc1cc(C(=O)Nc2ccc(-c3ccccc3)cc2)no1,91.1
2,COc1ccc(Oc2ccc([C@@H](C)N(C)c3ncc4c(N)nc(N)nc4n3)cc2)cc1,< 0
3,N#Cc1nc(-c2ccccc2F)oc1NCCc1ccccc1,< 0
4,COc1ccc2nccc(NC(=O)C3CCN(CCc4ccc(Cl)cc4)CC3)c2n1,30.5
5,Cc1[nH]c2ccccc2c1C(c1cccs1)N1CCN(C)CC1 (stereo unspecified),21.1
6,COc1cc(NC(=O)Cc2nn(C)c(=O)c3ccccc23)ccc1Cl,5.71
7,CCN(CC)CCCCCCNc1cc(OC)cc2c(C)ccnc12,92.8
8,CCOC(=O)NC(=O)c1ccsc1NC(=O)c1nc2ccccc2s1,< 0
9,O=C(C1CCN(c2nnc(-n3cccc3)s2)CC1)N1CCC(Cc2ccccc2)CC1,8.02
10,NC(=O)c1cc(Br)ccc1OCCOc1ccccc1,< 0
11,COc1cc(Br)cc2cc(C(=O)Nc3cccc(C(F)(F)F)c3)c(=O)oc12,6.95
12,CC(C)/N=c1\cc2n(-c3ccc(Cl)cc3)c3ccccc3nc-2cc1Nc1ccc(Cl)cc1,89.1
13,CCCCc1ccc(C(=O)Nc2nccc3ccccc23)nc1,< 0
14,Nc1ccc2ncnc(Nc3ccc(OCc4cccc(F)c4)c(Cl)c3)c2c1,24.6
15,O=C(NC1CC1)c1ccc(CSCc2ccccc2Cl)o1,> 100
16,NS(=O)(=O)c1cncc(-c2ccc3nccc(-c4cn[nH]c4)c3n2)c1,> 100
17,CNC1C(OC2C(OC3C(O)C(O)C(N=C(N)N)C(O)C3N=C(N)N)OC(C)C2(O)C=O)OC(CO)C(O)C1O (stereo unspecified),29.2
18,CC(=O)N(CCN(C(=O)c1ccc(F)cc1)c1ccccc1)c1ccccc1,< 0
19,Cn1ncc2c(N3CCOCC3)nc(NCCc3c[nH]c4ccccc34)nc21,31.1
